Bioassay records as filed in PubChem BioAssay.
mut p53 react = mutant p53 pathway reactivation | activation, % at 9.98 µM | SW480 PUMA-promoter luciferase | 1.5% of 28,000 active; in the data active = activation above about 52%
ID4 SMM = binders of human ID4 protein; calls only; P47928; 1.2% of 31,000 active; small molecule microarray, Flag-ID4 binding, fluorescence F/B; call rule not given here;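 also: a binder raises fluorescence above local background on the spot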
STK33 inh = blocks human STK33 kinase activity. ADP-Glo luminescence, MBP substrate. inhibition, % at 12.5 µM. 0.44% of 27,000 active. AID 2322; in the data active = inhibition above about 20%
Target sequence (Q9BYT3 whole entry, looked up): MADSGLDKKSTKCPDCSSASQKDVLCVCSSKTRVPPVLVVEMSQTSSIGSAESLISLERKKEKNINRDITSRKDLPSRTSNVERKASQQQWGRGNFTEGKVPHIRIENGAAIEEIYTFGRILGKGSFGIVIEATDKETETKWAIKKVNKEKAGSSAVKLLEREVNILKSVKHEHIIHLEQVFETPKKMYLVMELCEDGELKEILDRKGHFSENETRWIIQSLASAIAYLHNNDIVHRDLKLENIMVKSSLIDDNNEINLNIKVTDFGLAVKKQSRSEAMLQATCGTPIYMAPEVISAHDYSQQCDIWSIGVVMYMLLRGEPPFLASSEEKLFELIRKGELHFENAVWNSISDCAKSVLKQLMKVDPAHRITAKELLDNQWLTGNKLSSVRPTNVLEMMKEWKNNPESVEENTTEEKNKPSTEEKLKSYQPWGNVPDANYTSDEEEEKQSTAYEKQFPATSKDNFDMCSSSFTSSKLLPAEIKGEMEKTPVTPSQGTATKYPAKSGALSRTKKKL
Starred values were filed as active, the others as inactive. Hits are enriched below; roughly 2% of the tested compounds scored in any of these assays.

O=C1C=CC(=O)c2c(O)c(Cl)c(Cl)c(O)c21 was read as mut p53 react -92 and STK33 inh 22*.
Screening CS(=O)(=O)N(CC(=O)Nc1c(F)cccc1F)c1ccc(I)cc1 returned mut p53 react 1, ID4 SMM inactive and STK33 inh 0.
For O=C1N[C@@H](Cc2ccccc2)C(=O)N2[C@@H]1C[C@@H](C(=O)NCc1ccc(F)cc1)[C@H]2c1cccc(OCCO)c1 the results were STK33 inh -1.
CN1CCN(C(=O)CN(c2cccc(Cl)c2)S(=O)(=O)c2ccc(Cl)cc2)CC1 was read as mut p53 react -4, ID4 SMM inactive and STK33 inh -4.
For C[C@H](CO)N1C[C@H](C)[C@@H](CN(C)C(=O)c2ccccc2)OCCCC[C@H](C)Oc2ccc(NS(C)(=O)=O)cc2C1=O the results were mut p53 react -2 and ID4 SMM active.
Screening O=C(O)c1ccc(CSc2n[nH]c(-c3ccco3)n2)cc1 returned mut p53 react -15, ID4 SMM active and STK33 inh -2.
O=[N+]([O-])c1ccc(O)c(C(c2c[nH]c3ccccc23)c2c[nH]c3ccccc23)c1 was read as mut p53 react -10, ID4 SMM inactive and STK33 inh -3.
For CCN(CC(=O)Nc1ccccc1OC)S(=O)(=O)c1ccc(Cl)cc1 the results were mut p53 react -6, ID4 SMM inactive and STK33 inh -2.
`COc1ccc(OC)c(NC(=O)c2c(NC(=O)c3ccco3)sc3c2CCC3)c1` gave mut p53 react 10, ID4 SMM inactive and STK33 inh -3.
O=C(CSc1n[nH]c(-c2ccc(Cl)cc2)n1)Nc1cccc(Br)c1 was read as mut p53 react -6, ID4 SMM inactive and STK33 inh 2.
N#Cc1c(NC(=O)Cn2c(=O)oc3ccccc32)sc2c1CCC2 was read as mut p53 react -6, ID4 SMM inactive and STK33 inh 1.
Cc1ccc(C(C)C)c(OCc2ccc(C(=O)Nc3sc4c(c3C#N)CCCC4)o2)c1 was read as mut p53 react 8, ID4 SMM inactive and STK33 inh 5.
Cc1ccc(NC(=O)CSc2nnnn2-c2cccc(C(=O)O)c2)cc1C was read as mut p53 react 0, ID4 SMM active and STK33 inh -1.
For CC(C)(C)C(=O)CSc1ncnc2sc3c(c12)CCCC3 the results were mut p53 react 71*, ID4 SMM inactive and STK33 inh -1.
Cc1cc(OCC(=O)Nc2ncn[nH]2)c(C)cc1Br was read as mut p53 react 57*, ID4 SMM inactive and STK33 inh -1.
Screening O=C(O)CCC(=O)Nc1ccc(-c2nc3ccc(C(=O)c4ccccc4)cc3[nH]2)cc1 returned mut p53 react 38, ID4 SMM active and STK33 inh 3.
Screening CC1CCc2c(sc(NC(=O)c3cc(-c4cccnc4)nc4ccc(Cl)cc34)c2C(N)=O)C1 (configuration not stated) returned mut p53 react 4, ID4 SMM inactive and STK33 inh -1.
Screening CNC[C@H]1Oc2ccc(NC(=O)CCN3CCOCC3)cc2CC(=O)N([C@@H](C)CO)C[C@@H]1C returned mut p53 react 0, ID4 SMM active and STK33 inh 2.
COc1cc([N+](=O)[O-])ccc1NC(=O)CCN1C(=O)C2C3C=CC(C4CC34)C2C1=O (configuration not stated) was read as mut p53 react 9, ID4 SMM inactive and STK33 inh -2.
COC(=O)c1ccc(C2C(C(=O)c3cc4ccccc4o3)C(=O)C(=O)N2Cc2ccncc2)cc1 (configuration not stated) was read as mut p53 react 5, ID4 SMM inactive and STK33 inh -7.
Screening Cc1cccc(NC(=O)CN(c2ccc(Br)c(C)c2)S(C)(=O)=O)c1 returned mut p53 react -15, ID4 SMM inactive and STK33 inh -5.
Screening COc1ccc(S(=O)(=O)NC2CCN(Cc3ccc(OCCO)cc3)CC2)cc1 returned ID4 SMM inactive.
C=CCN(CC=C)S(=O)(=O)c1ccc(C(=O)Nc2ccccc2-c2nc3ccccc3[nH]2)cc1 was read as mut p53 react 12 and ID4 SMM inactive.
Screening Cc1[nH]c(=S)[nH]c(=O)c1Cc1ccc(C(=O)O)o1 returned mut p53 react 0, ID4 SMM active and STK33 inh -2.
For CC(=O)Nc1ccc(NC(=O)Cn2cc([N+](=O)[O-])cn2)cc1 the results were mut p53 react -14, ID4 SMM inactive and STK33 inh -4.
Screening Cc1ccccc1Cn1ccc(NC(=O)c2nn3c(c2Cl)NC(c2ccccc2)CC3C(F)(F)F)n1 (configuration not stated) returned mut p53 react -3, ID4 SMM inactive and STK33 inh -3.
Screening Cc1cccc(-c2nc3cc(NC(=O)COc4ccccc4[N+](=O)[O-])ccc3o2)c1 returned mut p53 react 19, ID4 SMM inactive and STK33 inh 1.
